Molecules are shown by their SMILES. Results filed as inconclusive are left out. Values without a mark were called inactive. Active and inactive are the calls of the source. Calls follow the shape of the dose curve; as a rule, active = well fitted cell-killing curve with a large enough effect; inconclusive = small, poorly fitted or top-dose-only effect, or effect the other way; inactive = no such curve, though single readings can be large or run the other way.
Also: nearly all actives have a fitted effect of over 30% in size.
Potency is read from the fitted curve at half-maximal effect.

One test can be described thus: Quantitative High-Throughput drug screen in 47 multiple myeloma cell lines against the NCATS MIPE library collection: Karpas620_DSMZ cell viability assay (AID 1918959).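 As to viability (% of DMSO): 100% = DMSO-only wells and 0% = cell-free media-only wells.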 The note with it: Karpas620 myeloma viability, CellTiter-Glo ATP luminescence, 48 h; series mostly up to 45.8 µM; viability (% of DMSO): at the top concentration. The gist of the method: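 Viability readout: CellTiter-Glo luminescence following 5 min room-temperature incubation with reagent. Prior exposure: 48 h, 37C, humidified 5% CO2, 500 cells per well.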
For `Cc1ccc(C(N)=O)cc1Nc1nccc(-c2cn(C(C)C)c3cnccc23)n1`, the Potency is 6.62 µM (active).

In the case of `N#CCNC(=O)c1ccc(-c2ccnc(Nc3ccc(N4CCOCC4)cc3)n2)cc1`, the “viability (% of DMSO)” value is 113%.

As for `C#Cc1cccc(Nc2ncnc3cc(OC)c(OCCCCCCC(=O)NO)cc23)c1`, the Potency is 0.0743 µM (active).

Turning to `CN(c1ncccc1CNc1nc(Nc2ccc3c(c2)CC(=O)N3)ncc1C(F)(F)F)S(C)(=O)=O`, the Potency was 1.48 µM (active).

As to `O=C1CCC[C@@H]2[C@H]3CCC[N+]4([O-])CCC[C@@H](CN12)[C@@H]34` (stereo not given in full), the “viability (% of DMSO)” value was 107%.

For `COC(=O)C[C@](O)(CCCC(C)(C)O)C(=O)O[C@@H]1C(OC)=C[C@]23CCCN2CCc2cc4c(cc2[C@H]13)OCO4`, the “viability (% of DMSO)” value is 126%.

For the compound `CCN(CC)CCCCNc1ncc2cc(-c3cc(OC)cc(OC)c3)c(NC(=O)NC(C)(C)C)nc2n1`, the Potency was 26.4 µM (active).

Consider `Cc1ccc(NC(=O)C2(c3ccc4c(c3)OC(F)(F)O4)CC2)nc1-c1cccc(C(=O)O)c1`, for which the Potency was 0.166 µM (active).

On to `Fc1cc(-c2cccc3ncc(-c4cnn(C5CCNCC5)c4)nc23)cc(F)c1CN1CCOCC1`, for which the Potency was 7.43 µM (active).

Consider `CCCn1c(=O)c2[nH]c(-c3cnn(Cc4cccc(C(F)(F)F)c4)c3)nc2n(CC)c1=O`, for which the “viability (% of DMSO)” value was 119%.

Regarding `COc1ccc(-n2nc(C(N)=O)c3c2C(=O)N(c2ccc(N4CCCCC4=O)cc2)CC3)cc1`, the “viability (% of DMSO)” value is 109%.

Consider `O=C(CCCCCCNC(=O)c1cnc(N(c2ccccc2)c2ccccc2)nc1)NO`, for which the Potency was 5.9 µM (active).

Take `O=C(CCCCCCC(=O)Nc1ccc([C@H]2O[C@@H](CSc3nc(-c4ccccc4)c(-c4ccccc4)o3)C[C@@H](c3ccc(CO)cc3)O2)cc1)NO`: the “viability (% of DMSO)” value is 108%.

`COc1ccc(OC)c(-c2nnc3ccc(-c4ccc(OC)c(O[C@@H]5CCOC5)c4)nn23)c1`: the Potency is 8.33 µM (active).

`COc1cc(C(C)C)c2c(c1)S(=O)(=O)N(COc1cc(=O)n3cccc(OCCN4CCCCC4)c3n1)C2=O`: the Potency was 20.9 µM (active).

As to `C[C@@H](Oc1cc(-c2cnn(C3CCNCC3)c2)cnc1N)c1c(Cl)ccc(F)c1Cl`, the Potency is 14.8 µM (active).

For `OCc1ccc(-c2ccc(-c3ccc(CO)s3)o2)s1`, the “viability (% of DMSO)” value is 117%.

On to `O=C(c1ccc(Nc2nccc(-c3cc4ccccc4s3)n2)cc1)N1CCC(N2CCCC2)CC1`, for which the Potency is 4.18 µM (active).

On to `O=C(Nc1cn[nH]c1-c1nc2ccc(CN3CCOCC3)cc2[nH]1)NC1CC1`, for which the Potency was 5.26 µM (active).

Turning to `CC(C)c1ccc(Cn2ccc3c4c(N)nc(NC5CC5)nc4ccc32)cc1`, the Potency was 1.05 µM (active).

As to `Cc1cn(-c2cc(NC(=O)c3ccc(C)c(Nc4nccc(-c5cccnc5)n4)c3)cc(C(F)(F)F)c2)cn1`, the “viability (% of DMSO)” value is 100%.

For `COc1cc2c(cc1-c1c(C)noc1C)ncc1[nH]c(=O)n([C@H](C)c3ccccn3)c12`, the Potency is 5.9 µM (active).

Consider `OCCCNc1cc(-c2ccnc(Nc3cccc(Cl)c3)n2)ccn1`, for which the Potency is 0.0662 µM (active).

As to `CC(C)(C)OC(=O)Nc1ccc(-c2cc(C(=O)NCCCCCCC(=O)NO)no2)cc1`, the Potency is 2.35 µM (active).

As for `C[C@H]1C[C@@H]2[C@@H]([C@@H](O)C[C@@]3(C)[C@H]2CC[C@]3(O)C(=O)CO)[C@@]2(C)C=CC(=O)C=C12`, the “viability (% of DMSO)” value is 90.1%.

In the case of `NC(=O)Nc1cc(-c2cccc(F)c2)sc1C(=O)N[C@H]1CCCNC1`, the Potency is 3.72 µM (active).

Take `COc1cc2c(Oc3ccc(NC(=O)C4(C(=O)Nc5ccc(F)cc5)CC4)cc3F)ccnc2cc1OCCCN1CCOCC1`: the Potency was 6.62 µM (active).

Take `COC(=O)C1=C(C)NC(C)=C(C(=O)OCCN2CCN(C(c3ccccc3)c3ccccc3)CC2)C1c1cccc([N+](=O)[O-])c1` (stereo not given): the “viability (% of DMSO)” value was 112%.

On to `O=C(Cc1ccc(-c2ccc(OCCN3CCOCC3)cc2)cn1)NCc1ccccc1`, for which the Potency was 0.0042 µM (active).

Another test in a line: Quantitative High-Throughput drug screen in 47 multiple myeloma cell lines against the NCATS MIPE library collection: KMM1_JCRB cell viability assay (AID 1918960).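 As to viability (% of DMSO): 100% = DMSO-treated cells and 0% = medium-only wells.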 The note with it: KMM1 myeloma viability, CellTiter-Glo ATP luminescence, 48 h; series mostly up to 45.8 µM; viability (% of DMSO): at the top concentration. Summed up:
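Luminescence from CellTiter-Glo, taken after 5 min at room temperature, reports cellular ATP as viability. Cells (500 per well) had been treated 48 h at 37 °C with MIPE 4.0 compounds, scaled between DMSO and medium-only controls.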
For orientation: Cellular ATP, detected with luciferase, serves as a proxy for viable cell number.
Turning to `Cc1ccc(C(N)=O)cc1Nc1nccc(-c2cn(C(C)C)c3cnccc23)n1`, the Potency is 4.18 µM (active).

`N#CCNC(=O)c1ccc(-c2ccnc(Nc3ccc(N4CCOCC4)cc3)n2)cc1`: the “viability (% of DMSO)” value was 107%.

On to `c1ccc2c(CCNc3ccc(Nc4ccncc4)cc3)c[nH]c2c1`, for which the Potency is 2.96 µM (active).

Turning to `C#Cc1cccc(Nc2ncnc3cc(OC)c(OCCCCCCC(=O)NO)cc23)c1`, the Potency was 0.0526 µM (active).

`C[C@@H](Oc1cc(-n2cnc3ccc(CN4CCN(C)CC4)cc32)sc1C(N)=O)c1ccccc1C(F)(F)F`: the Potency is 0.0332 µM (active).

For `CN(c1ncccc1CNc1nc(Nc2ccc3c(c2)CC(=O)N3)ncc1C(F)(F)F)S(C)(=O)=O`, the Potency was 3.32 µM (active).

Consider `COc1cccc(Nc2c(C(N)=O)cnc3c(C)cc(S(=O)(=O)c4cccc(C(=O)N(C)C)c4)cc23)c1`, for which the Potency is 10.2 µM (active).

Regarding `COC(=O)C[C@](O)(CCCC(C)(C)O)C(=O)O[C@@H]1C(OC)=C[C@]23CCCN2CCc2cc4c(cc2[C@H]13)OCO4`, the “viability (% of DMSO)” value is 111%.

Take `CCN(CC)CCCCNc1ncc2cc(-c3cc(OC)cc(OC)c3)c(NC(=O)NC(C)(C)C)nc2n1`: the Potency was 18.7 µM (active).

Turning to `Cc1ccc(NC(=O)C2(c3ccc4c(c3)OC(F)(F)O4)CC2)nc1-c1cccc(C(=O)O)c1`, the Potency is 0.059 µM (active).

Regarding `Fc1cc(-c2cccc3ncc(-c4cnn(C5CCNCC5)c4)nc23)cc(F)c1CN1CCOCC1`, the “viability (% of DMSO)” value was 108%.

Regarding `CCCn1c(=O)c2[nH]c(-c3cnn(Cc4cccc(C(F)(F)F)c4)c3)nc2n(CC)c1=O`, the Potency is 1.66 µM (active).

As for `COc1ccc(-n2nc(C(N)=O)c3c2C(=O)N(c2ccc(N4CCCCC4=O)cc2)CC3)cc1`, the “viability (% of DMSO)” value was 105%.

Consider `O=C(CCCCCCNC(=O)c1cnc(N(c2ccccc2)c2ccccc2)nc1)NO`, for which the Potency is 4.18 µM (active).

Take `O=C(CCCCCCC(=O)Nc1ccc([C@H]2O[C@@H](CSc3nc(-c4ccccc4)c(-c4ccccc4)o3)C[C@@H](c3ccc(CO)cc3)O2)cc1)NO`: the “viability (% of DMSO)” value is 111%.

For `COc1ccc(OC)c(-c2nnc3ccc(-c4ccc(OC)c(O[C@@H]5CCOC5)c4)nn23)c1`, the Potency was 8.33 µM (active).

Take `COc1cc(C(C)C)c2c(c1)S(=O)(=O)N(COc1cc(=O)n3cccc(OCCN4CCCCC4)c3n1)C2=O`: the Potency is 26.4 µM (active).

In the case of `C[C@@H](Oc1cc(-c2cnn(C3CCNCC3)c2)cnc1N)c1c(Cl)ccc(F)c1Cl`, the Potency is 13.2 µM (active).

Take `CCN1CCN(CC(=O)Nc2ccc(-c3cccc4c(=O)cc(N5CCOCC5)oc34)c3sc4ccccc4c23)CC1`: the Potency is 0.132 µM (active).

`OCc1ccc(-c2ccc(-c3ccc(CO)s3)o2)s1`: the “viability (% of DMSO)” value is 110%.

Take `O=C(c1ccc(Nc2nccc(-c3cc4ccccc4s3)n2)cc1)N1CCC(N2CCCC2)CC1`: the Potency is 5.9 µM (active).

In the case of `O=C(Nc1cn[nH]c1-c1nc2ccc(CN3CCOCC3)cc2[nH]1)NC1CC1`, the Potency is 2.96 µM (active).

With `CC(C)c1ccc(Cn2ccc3c4c(N)nc(NC5CC5)nc4ccc32)cc1`, the Potency was 2.35 µM (active).

Regarding `Cc1cn(-c2cc(NC(=O)c3ccc(C)c(Nc4nccc(-c5cccnc5)n4)c3)cc(C(F)(F)F)c2)cn1`, the Potency was 0.264 µM (active).

For the compound `COc1cc2c(cc1-c1c(C)noc1C)ncc1[nH]c(=O)n([C@H](C)c3ccccn3)c12`, the Potency is 5.9 µM (active).

Take `OCCCNc1cc(-c2ccnc(Nc3cccc(Cl)c3)n2)ccn1`: the Potency is 0.0526 µM (active).

With `NC(=O)Nc1cc(-c2cccc(F)c2)sc1C(=O)N[C@H]1CCCNC1`, the Potency is 0.187 µM (active).

Regarding `Nc1nccc(Oc2ccc(NC(=O)c3c[nH]cc(-c4ccc(F)cc4)c3=O)cc2F)c1Cl`, the Potency is 2.96 µM (active).

Take `COc1cc2c(Oc3ccc(NC(=O)C4(C(=O)Nc5ccc(F)cc5)CC4)cc3F)ccnc2cc1OCCCN1CCOCC1`: the Potency was 2.96 µM (active).

As for `COC(=O)C1=C(C)NC(C)=C(C(=O)OCCN2CCN(C(c3ccccc3)c3ccccc3)CC2)C1c1cccc([N+](=O)[O-])c1` (stereo not given), the “viability (% of DMSO)” value is 93.2%.

As for `O=C(Cc1ccc(-c2ccc(OCCN3CCOCC3)cc2)cn1)NCc1ccccc1`, the Potency was 0.0118 µM (active).
